Compound activity (PubChem BioAssay)
Pf growth 48h = P. falciparum growth inhibition at 48 hours (one generation); P. falciparum luciferase growth in erythrocytes, 48 h; Potency, µM (titrated, usually from 28.7 µM), for inactives: at the highest dose activity change, negative = inhibition, hits mostly inhibitors; actives 5.9% (n = 310,000); further: potency means the concentration at half of the fitted maximal effect; on the % scale 0 is the no-effect control and ±100 the full control effect
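In quantitative HTS format, infected erythrocytes bearing luciferase-reporter parasites were treated for a single generation at 37 C. Luminescence after adding detection reagent served as the growth measure.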
Shiga toxin inh = inhibitors of Shiga toxin in Vero cells; Vero cells, Shiga toxin protein synthesis inhibition reporter; inhibition, % at 38.7 µM; actives 9.2% (n = 290,000); in the data active means inhibition mostly above about 28%, no sharp cut-off; inactive means mostly below about 43%; further: 0% is about no effect
AMA1-RON2 inh = inhibitors of Plasmodium falciparum AMA1-RON2 interaction. actives 0.2% (n = 360,000). Potency, µM (series often up to 58.2 µM), for the others: at the top dose activity change, negative = inhibition, actives largely listed as inhibitors. AlphaScreen AMA1-biotinylated RON2 peptide binding;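 further: potency means the concentration at half of the fitted maximal effect; 0% = vehicle wells and -100% = peptide control; nearly all actives have a fitted effect of over 45% in size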
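AMA1 (3D7) with his tag at 25 nM final met compounds first, then biotinylated RON2 peptide at 25 nM; detection used donor plus acceptor beads, 10 µg/mL apiece, read by AlphaScreen after 30 min at room temperature.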
Cycloheximide cs = counter-screen hit for Shiga toxin inhibitors, cycloheximide | cell reporter, cycloheximide protein synthesis inhibition counterscreen | actives 12% (n = 300,000) | AID 2314 | max response, %; in the data active means max response mostly above about 13%, no sharp cut-off; inactive means mostly below about 14%; further: read at 38.3 µM for the half of the compounds with a filed dose; 0% is about no effect
HCV inhibitor = inhibitors of hepatitis C virus infection | Huh7.5.1 HCVcc-Cre infection, luciferase reporter, 44 h | Potency, µM (highest dose often 41.8 µM), for the others: at the top dose activity change, negative = inhibition, most hits filed as inhibitors | actives 3.4% (n = 340,000); further: potency means the concentration at half of the fitted maximal effect; on the % scale 0 is the no-effect control and ±100 the full control effect
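1,000 cells/well; 4 h culture; + compound; + HCVcc-Cre (~0.5 moi); 44 h; luciferase substrate, RT 15 min; read 15 sec.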
Pf growth 96h = inhibits malaria parasite growth, 96 h. actives 6.9% (n = 320,000). Potency, µM (doses to about 28.7 µM), for inactives: at the top dose activity change, negative = inhibition, usual class: inhibitors. P. falciparum luciferase reporter growth, 96 h. AID 504834; further: potency means the concentration at half of the fitted maximal effect; on the % scale 0 is the no-effect control and ±100 the full control effect
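Cell-based qHTS: luciferase-tagged P. falciparum in erythrocytes (2% hematocrit, 0.05% parasitemia final) incubated with compounds for 96 hours, 37 C, 5% CO2; luciferase detection reagent then added and luminescence measured.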
Active calls of the source: *; i = inactive; u = inconclusive; x = not tested or not shown; + = active, no number; [ ] = remark or other dose. Sampled rows, rich in hits. Any-hit rate of the full collection: about 21%. Unless noted, the call rests on the fitted dose curve; in most records, active means well fitted curve in the direction sought with a large enough effect; inconclusive means small, poorly fitted or top-dose-only effect, or another doubt; inactive means no such curve, though single readings can be large; an effect the other way counts as inactive or inconclusive.

SMILES	Pf growth 48h	Shiga toxin inh	AMA1-RON2 inh	Cycloheximide cs	HCV inhibitor	Pf growth 96h
CC(C)(C)c1ccc(-c2cn(-c3ccc(Br)cc3)c3[n+]2CCCS3)cc1	2.6µM*	6	9%	-2	u	u
O=C(Cc1cccc(NC(=O)C2CCCN(C(=O)C3CCCCC3)C2)c1)Nc1cccc(C(=O)N2CCCCC2)c1 (stereo not given)	x	x	-4%	x	-20%[8.37 µM]	x
Cc1c(Cl)cccc1-n1c(SCC(=O)NCc2cccs2)nnc1-c1ccncc1	u	18	0%	-1	0%	u
CCOC(=O)Cc1csc(NC(=O)c2csc(C)c2)n1	37%	35*	-2%	28*	u	x
C[N+]1(CCCOC(=O)C2(c3ccccc3)CCCC2)CCOCC1	12µM*	-2	-2%	-2	6%	u
CCN(CC)S(=O)(=O)c1cc(C(=O)Nc2cc(C)[nH]n2)ccc1Cl	x	117*	42%	67*	u	68%
CC(C)C[C@H](NC(=O)OC(C)(C)C)C(=O)N[C@@H](CO)[C@H](O)[C@@H]1C[C@@H]1C(=O)NC1CCCCC1	2%	-4	63%	-2	20%	u
CN(C)C(=O)CN1C(=O)NC2(CCc3ccccc32)C1=O (stereo not given)	3%	-5	-7%	-3	3%	35%
CCN(CC)CCOC(=O)c1c(C)oc2ccc(OC)cc12	13%	61*	15%	17	-16%	-24%
N/C(=N\OC(=O)c1cccs1)c1cccnc1	39%	43*	6%	40*	4%	-15%
O=C(c1cccc(S(=O)(=O)NCc2ccccc2)c1)N1CCN(Cc2ccccc2)CC1	-8%	-6	3%	-5	-7%	x
Cc1ccnc2ccc(-c3nc4ccccc4o3)cc12	140%	55*	10%	21*	u	77%
O=C(Nc1ccc2c(c1)OCCO2)c1ccc(Cl)cc1Cl	209%	x	-8%	24*	-29%	u
N#CC(OC(=O)c1ccccc1)c1cccc([N+](=O)[O-])c1 (stereo not given)	x	x	-4%	x	-9%	x
CCOC(=O)Cc1csc(SCn2nnc3ccccc3c2=O)n1	-9%	6	-5%	9	9%	6%
Cc1ccc(-c2cn(-c3ccccc3F)c(=S)[nH]2)cc1	u	68*	71%	42*	-6%	25%
CS(=O)(=O)Nc1ccc(C(=O)Nc2ccc3c(c2)OCCO3)cc1	x	55	26%	25*	-15%	97%
COc1cc(/C=C(\C#N)C(=O)c2ccc(O)c(O)c2)cc(I)c1O	u	x	u	x	4%	-9%
c1ccc(OCCSc2nnc3sc4ccccc4n23)cc1	183%	45*	10%	16	-13%	20%
Cc1cc(N(C)C(=O)c2ccc3c(c2)S(=O)(=O)c2cc(Cl)ccc2C3=O)c(C(F)(F)F)o1	x	x	-4%	x	13%	x
CCN(CC)c1ccc2nc3ccc(N)cc3[n+](-c3ccccc3)c2c1	0.29µM*	x	20µM*	x	5µM*	u
CCS(=O)(=O)C1=NSC2=NC(=O)/C(=C\c3ccc(OC(=O)c4ccco4)cc3)C(=N)N21	8%	12	23%	2	9%	11%
O=C(Nc1ccccc1)c1cccc(S(=O)(=O)NCc2ccco2)c1	-8%	52*	7%	50*	u	55%
CC(C(=O)C12CC3CC(CC(C3)C1)C2)N1CCOCC1 (stereo not given)	27%	x	5%	2	25%	1.9µM*
COc1ccc(C2=NOC(C(=O)NCc3cccs3)C2)cc1 (stereo not given)	x	32	-5%	18*	-22%	x
SMILES	Pf growth 48h	Shiga toxin inh	AMA1-RON2 inh	Cycloheximide cs	HCV inhibitor	Pf growth 96h
Oc1cc(NCc2ccc(F)cc2)cc2cccnc12	2.6µM*	x	x	x	x	1.9µM*
CC(SCc1ccccc1)C(=O)Nc1ccccc1F (stereo not given)	33%	3	-1%	15	10%	0.93µM*
CSc1ccc(CN2CCN(C(C)C)C(CCO)C2)cc1 (stereo not given)	19%	10	29%	-3	-15%	u
CN(C)CCNC(=O)c1cccc(-c2cnc3c(NC=O)cc(/C=C/c4ccccc4)cn23)c1	x	x	3%	x	x	x
CC(C)Cc1nc2ccc(N)cc2[nH]1	u	5	-13%	11	12%	13%
O=C(NCCC1CCCCN1S(=O)(=O)c1ccc(F)cc1)C(=O)Nc1ccccc1 (stereo not given)	-26%	x	-6%	x	-28%	u
N#C/C(=C\c1ccccc1)C(=O)NC(=O)Oc1ccccc1	x	-4	2%	8	21%	5%
C=C1C=C(C(F)F)n2ncc(C(=O)Nc3ccc(C(C)CC)cc3)c2N1 (stereo not given)	u	x	x	x	x	-16%
COc1ccc(OCC(=O)OCC(=O)NC2CCCCC2C)cc1 (stereo not given)	-19%	x	6%	x	5%	u
CCCCOCCCNC(=O)C[C@@H]1C[C@@]2(C(=O)OC)CC(C)(C)CC=C2N(Cc2ccc3c(c2)OCO3)C1=O	x	x	-8%	x	x	x
CCCNC(=O)C1(CC2CC(c3ccccc3)=NO2)CCN(C(=O)C2(C)CC2)CC1 (stereo not given)	x	x	-5%	x	10%	x
CC1=Nc2nc(N3CCCCC3)c(C#N)c3c4c(nc(c23)N1)N(c1ccc(C(C)C)cc1)C(=O)C4	u	-13	4%[11.6 µM]	-1	-16%	1.2µM*
C/C(CC(=O)Nc1ccc2c(c1)OCCO2)=N\NC(=O)C(=O)Nc1ccccc1C	18%	28	23%	13	10%	37%
CCOC(=O)[C@@H]1[C@H]2COc3ccc(Br)cc3[C@@H]2N2C(=O)N(c3ccc(OC)cc3)C(=O)[C@]12C	-2%	-6	0%	-4	15%	3.3µM*
CCN1C(=O)CC(NCc2ccc(S(N)(=O)=O)cc2)C1=O (stereo not given)	10%	-16	-6%	-2	18%	0%
O=c1cc(-c2ccccc2)[nH]n1-c1ccc([N+](=O)[O-])cc1	u	71*	-8%	35*	-14%	u
O=C(CNC(=O)c1ccc(Cl)cc1)NCCCn1ccnc1	10µM*	32	-1%	-3	20%	u
O=C(NC1CCCCCCC1)c1cc(COc2ccc3ncccc3c2)on1	u	-2	-1%	8	u	u
O=C(CCCn1c(=O)oc2ccccc21)Nc1ccccc1	-23%	x	-4%	x	12%	-5%
